Measured values published in PubChem BioAssay (NCI).
The panel holds about 83,000 compounds, 20% with a hit somewhere; the sample as a whole holds those more often.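 Testing used 96-well plates and a 48-hour single-concentration exposure. Example: -40 means 40% of the starting cells died.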 Calls of active or inactive are those of the source. The calls were made as follows: active = growth percent below 10; inactive = the rest.

How the values were obtained:
Test in all cases: NCI-60 one-dose screen, 48 h (100 = growth as untreated, 0 = no growth, -100 = all killed)
Details in all cases: 10 µM unless noted
[1] = system: SR leukemia
[2] = system: RPMI-8226 leukemia
[3] = system: OVCAR-8 ovarian
[4] = system: OVCAR-5 ovarian
[5] = system: OVCAR-4 ovarian
[6] = system: SK-OV-3 ovarian
[7] = system: IGROV1 ovarian
[8] = system: OVCAR-3 ovarian
[9] = system: HS 578T breast
[10] = system: NCI/ADR-RES ovarian
[11] = system: T-47D breast
[12] = system: BT-549 breast
[13] = system: MDA-MB-435 melanoma
[14] = system: SW-620 colon
[15] = system: MCF7 breast
[16] = system: HCT-116 colon
[17] = system: HCC-2998 colon
[18] = system: KM12 colon

Measured: growth

COc1cc2ncnc(Nc3ccc(F)c(Cl)c3)c2cc1OCC(=O)N1CCN(c2ccccc2)CC1
inactive: [1] 84.4% | [2] 83.6% | [3] 93.5% | [4] 75% | [5] 85.7% | [6] 96% | [7] 48.9% | [8] 87.8% | [9] 93.9% | [10] 80.5% | [11] 77.4% | [12] 106% | [13] 95.6% | [14] 101% | [15] 90% | [16] 67.7% | [17] 97.8% | [18] 102%

CS(=O)(=O)Nc1cncc(-c2ccc3ncnc(Nc4cncc(Cl)c4)c3c2)c1
inactive: [1] 87.9% | [2] 102% | [3] 87.1% | [4] 74.3% | [5] 108% | [6] 81.8% | [7] 69.8% | [8] 52.9% | [9] 56.6% | [10] 95.7% | [12] 72.6% | [13] 103% | [14] 107% | [15] 55.6% | [16] 91.3% | [17] 95% | [18] 84.7%
active: [11] 2.52%

CCCCCOC(=O)c1c(C)[nH]c(/C=C2\N=C(c3ccc[nH]3)C=C2OC)c1C
active: [1] -30% | [2] -43.6% | [3] 7.42% | [4] -47.1% | [5] -7.23% | [6] 8.75% | [7] -14.1% | [8] -52.4% | [9] -23.5% | [10] 5.69% | [11] -42.5% | [12] 2.11% | [13] -16.9% | [14] -1.61% | [15] -61.2% | [16] -85.7% | [17] -20.1% | [18] -13.6%

C[C@@H](CO)[C@@H]1CCC=C2CC[C@]3(C)[C@H](CC[C@@H]4[C@@]5(C)CCCNC(C)(C)[C@@H]5CC[C@]43C)[C@H]21
inactive: [3] 67.2% | [4] 82.9% | [5] 48.8% | [6] 107% | [7] 71.3% | [8] 69.8% | [9] 69.8% | [10] 80.9% | [11] 58.9% | [12] 81.5%
active: [1] -29.9% | [2] -19.8% | [13] 7.57% | [14] -72.1% | [15] 7.68% | [16] -20.3% | [17] -61.5% | [18] 4.99%

O=C(CSc1nc2ccc([N+](=O)[O-])cc2[nH]1)Nc1ccc([N+](=O)[O-])cc1
active: [2] -17.5% | [5] 1.39% | [11] 3.64% | [12] 7.77% | [16] 9.88%
inactive: [1] 10.7% | [3] 14.4% | [4] 63.3% | [6] 27% | [7] 37.7% | [8] 18.5% | [9] 31.7% | [10] 36.3% | [13] 14.3% | [14] 31.9% | [15] 16% | [17] 31.1% | [18] 21.8%

Cc1cc(S(=O)(=O)/N=C(\N)n2nc(C)c(C)c2C)c(SCc2ccccc2)cc1Cl
active: [7] -20.8%
inactive: [1] 65.8% | [2] 26.5% | [3] 72.8% | [4] 90% | [5] 63.3% | [6] 106% | [8] 81% | [9] 77.4% | [10] 57.4% | [11] 53% | [12] 112% | [13] 27% | [14] 75.4% | [15] 70.8% | [16] 62% | [17] 56.9% | [18] 81.7%

COC(=O)/C=C1/SC(=Nc2cccc(OC)c2)N(CCc2c[nH]c3ccc(O)cc23)C1=O
active: [1] 0.788%
inactive: [2] 16.2% | [3] 41.6% | [4] 83.3% | [5] 49.4% | [6] 101% | [7] 51.8% | [8] 40.3% | [9] 66.5% | [10] 58.8% | [11] 42.2% | [12] 33.1% | [13] 23.5% | [14] 56.1% | [15] 20.4% | [16] 34.3% | [17] 65.1% | [18] 53.5%

CN1C(=O)/C(=C\c2c(Cl)cccc2Cl)c2ccccc21
inactive: [1] 34.3% | [2] 84.2% | [3] 94.1% | [4] 98.6% | [5] 87.9% | [6] 99.2% | [7] 92.1% | [8] 95.4% | [9] 81.7% | [10] 80.1% | [11] 90.3% | [12] 98.7% | [14] 66.3% | [15] 68.7% | [16] 91.9% | [17] 80.4% | [18] 62.3%
active: [13] 7.16%

O=C(Nc1nc2ccccc2s1)c1ccc(F)cc1
inactive: [1] 98.4% | [2] 88.5% | [3] 109% | [4] 101% | [5] 85.4% | [6] 108% | [7] 88.9% | [8] 104% | [9] 140% | [10] 95.7% | [11] 55.3% | [12] 109% | [13] 101% | [14] 112% | [15] 68.1% | [16] 92.8% | [17] 69.9% | [18] 52.8%

CCC(C)(C)C(=O)O[C@H]1C[C@@H](C)C=C2C=C[C@H](C)[C@H](CC[C@@H]3CC(SCCN)CC(=O)O3)[C@H]21 (stereo partly drawn)
active: [2] 6.62%
inactive: [1] 23.3% | [3] 88.1% | [4] 99.1% | [5] 101% | [6] 102% | [7] 98.6% | [8] 90.9% | [9] 98.9% | [10] 96.7% | [11] 89.8% | [12] 78.7% | [13] 93.3% | [14] 81.8% | [15] 79.9% | [16] 37.5% | [17] 73.6% | [18] 88.2%

O=C(N/N=C/c1ccc(Cl)cc1)c1[nH]c2ccc(Cl)cc2c1-c1ccccc1
inactive: [1] 52.2% | [3] 28.8% | [4] 51.5% | [5] 41.4% | [7] 17.3% | [9] 82% | [11] 73.9% | [12] 10.2% | [14] 37.5% | [15] 13.5% | [17] 26.4%
active: [2] -3.56% | [6] -1.75% | [8] -13.4% | [10] 1.79% | [13] -33.3% | [16] 7.64% | [18] 4.94%

C1CN(SSN2CCOCC2)CCO1
inactive: [1] 13.3% [100 µM] | [4] 35.8% [100 µM] | [6] 101% [100 µM] | [7] 54.8% [100 µM] | [9] 41% [100 µM] | [15] 22.1% [100 µM] | [17] 90.7% [100 µM]
active: [2] 1.55% [100 µM] | [3] -25.2% [100 µM] | [5] -51.7% [100 µM] | [8] -82.2% [100 µM] | [10] 2.69% [100 µM] | [11] -24.8% [100 µM] | [12] -90% [100 µM] | [13] 0.278% [100 µM] | [14] -56.4% [100 µM] | [16] -75.5% [100 µM] | [18] 2.07% [100 µM]

Cn1cc(C(=O)c2nc(-c3c[nH]c4ccccc34)no2)c2cc(F)ccc21
active: [8] 0.717% | [13] -19.1%
inactive: [1] 11.2% | [2] 37.5% | [3] 49.3% | [4] 68.3% | [5] 69.8% | [6] 43.3% | [7] 32.5% | [9] 44.8% | [10] 36.5% | [11] 37.8% | [12] 48% | [14] 23.2% | [15] 19.2% | [16] 19.5% | [17] 73.9% | [18] 26.7%

CC(=O)N1N=C(c2ccc(Nc3nc(Nc4ccccc4)nc(Nc4ccccc4)n3)cc2)CC1c1ccccc1 (stereo not drawn)
inactive: [1] 62.3% | [2] 59.9% | [3] 82.9% | [4] 91.9% | [5] 96.5% | [6] 95.5% | [7] 54.1% | [8] 88.6% | [9] 89.3% | [10] 84.6% | [11] 46.5% | [12] 87.2% | [13] 101% | [14] 99% | [15] 67.5% | [16] 77.1% | [17] 99.2% | [18] 89.6%

COc1ccc2[nH]c(C(=O)N3CCN(C(=O)OCc4ccc5c(Cl)cc(Cl)c(O)c5n4)CC3)cc2c1
inactive: [6] 44.7%
active: [1] 2.29% | [2] -27.9% | [3] -64.1% | [4] -88.7% | [5] -69.5% | [7] -96.4% | [8] -97.3% | [9] -15.1% | [10] -2.44% | [11] -57.5% | [12] -69.3% | [13] -91% | [14] -81.9% | [15] -55.7% | [16] -92.2% | [17] -86.7% | [18] -62.3%

CSc1nc2ncc([N+](=O)[O-])c(=O)n2[nH]1
inactive: [1] 107% | [2] 107% | [3] 104% | [4] 106% | [5] 102% | [6] 113% | [7] 105% | [8] 113% | [9] 103% | [10] 101% | [11] 99.8% | [12] 104% | [13] 100% | [14] 101% | [15] 96.5% | [16] 105% | [17] 107% | [18] 103%
